# Measured values as given in PubChem BioAssay (EPA / NIEHS).
# Results filed as inconclusive are left out. The source made the active and inactive calls. The calls were made as follows: active = hit-call score of the fitted dose curve at least 0.9, where 1 is the maximum; inconclusive = response in the unintended direction; inactive = score below 0.9.
# Assays:
# [1] = ACEA_ER_AUC_viability: ACEA Biosciences xCELLigence Real-Time Cell Analysis on Estrogen Receptor Agonism for Viability (AID 2283782);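 also: hit means loss of impedance signal meaning reduced cell growth or viability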
# Method in brief: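 Read-out: real-time electrical impedance (RT-CES) area under curve, loss of signal taken as reduced viability, normalized to DMSO baseline. T-47D cells, charcoal-stripped serum medium, compounds up to 100 uM final, continuous exposure, 80 h.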
# [2] = target: AR (gene 367) (UniProt P10275); experiment: ACEA_AR_agonist_80hr: ACEA Biosciences xCELLigence Real-Time Cell Analysis on Androgen Receptor Agonism for Proliferation (AID 2283783);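 also: hits increase impedance growth signal above DMSO baseline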
# Method in brief: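 Impedance (RT-CES) growth signal at 80 h post-dose; 22Rv1 cells, 8-pt 1:4 series, top 100 uM final, DMSO ≤0.5%; duplicate plates; gain-of-signal fit relative to DMSO baseline.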
# [3] = target: AR (gene 367) (UniProt P10275); experiment: ACEA_AR_antagonist_80hr: ACEA Biosciences xCELLigence Real-Time Cell Analysis on Androgen Receptor Antagonism for Proliferation (AID 2283787);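 also: 22Rv1 human prostate cancer cells with growth followed by electrical impedance; hits lower the impedance growth signal relative to DMSO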
# Method in brief: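 Measures real-time proliferation of 22Rv1 prostate cancer cells by electrode impedance at 80 hours after dosing. Test articles ran at eight concentrations (1:4 steps, top 100 uM final) in biological duplicate.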
# [4] = STM_H9_NormalizedViability: Cytotoxicity Assessment at 120 hours in the Stemina devTOX quickPredict H9 human embryonic stem cell (hESC)-based Assay (AID 2283784)
# Method in brief: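 Viability of the cell layer was taken from live-cell protease cleavage of a fluorogenic substrate after compound exposure of undifferentiated H9 stem cells, with replenishment each 24h. Fluorescence was normalized to vehicle (0.1% DMSO).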
# Chain of AR (gene 367) (P10275 whole entry, looked up): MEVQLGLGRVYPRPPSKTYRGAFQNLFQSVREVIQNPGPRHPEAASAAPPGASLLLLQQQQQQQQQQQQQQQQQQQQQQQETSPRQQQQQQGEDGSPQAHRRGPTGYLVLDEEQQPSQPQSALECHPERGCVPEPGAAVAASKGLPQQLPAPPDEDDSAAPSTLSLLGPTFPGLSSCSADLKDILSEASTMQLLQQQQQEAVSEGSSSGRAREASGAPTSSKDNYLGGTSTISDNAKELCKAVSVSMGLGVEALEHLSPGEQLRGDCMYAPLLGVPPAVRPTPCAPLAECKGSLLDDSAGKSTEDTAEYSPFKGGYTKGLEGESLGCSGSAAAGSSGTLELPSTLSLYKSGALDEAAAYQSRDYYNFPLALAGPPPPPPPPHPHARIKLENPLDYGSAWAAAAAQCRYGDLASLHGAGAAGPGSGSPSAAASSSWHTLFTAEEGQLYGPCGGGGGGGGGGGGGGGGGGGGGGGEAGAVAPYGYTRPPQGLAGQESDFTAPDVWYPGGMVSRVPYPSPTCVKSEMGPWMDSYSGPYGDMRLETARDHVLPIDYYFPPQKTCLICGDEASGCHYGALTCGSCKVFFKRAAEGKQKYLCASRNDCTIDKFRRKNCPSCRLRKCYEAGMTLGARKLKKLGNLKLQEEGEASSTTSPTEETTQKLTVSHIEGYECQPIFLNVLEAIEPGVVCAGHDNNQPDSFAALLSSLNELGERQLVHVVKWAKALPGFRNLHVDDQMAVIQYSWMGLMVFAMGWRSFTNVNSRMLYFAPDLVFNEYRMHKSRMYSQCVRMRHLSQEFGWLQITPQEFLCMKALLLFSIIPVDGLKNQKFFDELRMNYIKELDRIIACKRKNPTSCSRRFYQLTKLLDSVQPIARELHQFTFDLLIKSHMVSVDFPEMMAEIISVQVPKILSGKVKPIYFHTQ
smiles,measurement,setting,value
O=C(O)c1ccccc1C(=O)OCc1ccccc1,outcome,[1],inactive
same,outcome,[2],inactive
same,outcome,[3],inactive
CCCCOC(=O)c1ccc(O)cc1,outcome,[4],inactive
same,AC50,[3],67.9 µM (active)
Cc1cn([C@H]2C[C@H](N=[N+]=[N-])[C@@H](CO)O2)c(=O)[nH]c1=O,outcome,[1],inactive
same,outcome,[4],inactive
CCCCCCCCCCCC[N+](C)(C)C,AC50,[1],50 µM (active)
same,AC50,[4],8.63 µM (active)
CO[C@H]1/C=C/O[C@@]2(C)Oc3c(C)c(O)c4c(O)c(c(/C=N/N5CCN(C)CC5)c(O)c4c3C2=O)NC(=O)/C(C)=C\C=C\[C@H](C)[C@H](O)[C@@H](C)[C@@H](O)[C@@H](C)[C@H](OC(C)=O)[C@@H]1C,outcome,[4],inactive
Clc1cc(Cl)c2c(c1)N=C1CCCCCN1C2,outcome,[1],inactive
same,outcome,[4],inactive
O=c1c(-c2ccc(O)cc2)coc2cc(O)cc(O)c12,outcome,[2],inactive
same,AC50,[4],83.2 µM (active)
same,AC50,[3],65.1 µM (active)
OCCO,outcome,[1],inactive
same,outcome,[4],inactive
same,outcome,[3],inactive
O=C(Nc1ccc(Cl)cc1)Nc1ccc(Cl)c(Cl)c1,AC50,[1],18.7 µM (active)
same,outcome,[2],inactive
same,outcome,[4],inactive
same,AC50,[3],5.97 µM (active)
CN1C(=O)CC[C@H]1c1cccnc1,outcome,[1],inactive
same,outcome,[4],inactive
CC(=O)N1CCN(c2ccc(OC[C@H]3CO[C@](Cn4ccnc4)(c4ccc(Cl)cc4Cl)O3)cc2)CC1,AC50,[1],86.7 µM (active)
same,outcome,[4],inactive
COc1cc(C(=O)NC2CCN(C)CC2)ccc1Nc1ncc2c(n1)N(C1CCCC1)CC(F)(F)C(=O)N2C,outcome,[2],inactive
same,AC50,[4],0.0449 µM (active)
same,AC50,[3],0.0058 µM (active)
CCN(Cc1cccnc1)C(=O)c1cccc(Cl)c1[C@]1(C)C(=O)N(Cc2ccc(OC)cc2OC)c2ccc(Cl)cc21,outcome,[1],inactive
same,outcome,[2],inactive
same,AC50,[3],32 µM (active)
CCCCCCCCOC(=O)c1cc(O)c(O)c(O)c1,AC50,[1],10 µM (active)
same,AC50,[4],2.44 µM (active)
COc1cccc([C@H](O)C2CCN(CCc3ccc(F)cc3)CC2)c1OC,outcome,[1],inactive
same,outcome,[4],inactive
CN(C)C(=O)C1(N2CCCCC2)CCN(CC[C@@]2(c3ccc(Cl)c(Cl)c3)CN(C(=O)c3ccccc3)CCO2)CC1,AC50,[1],10.3 µM (active)
same,AC50,[4],9.2 µM (active)
same,AC50,[3],13.6 µM (active)
Cc1occc1C(=O)Nc1ccc(C(=O)N2CCC(F)(F)/C(=C\C(=O)N3CCC(N4CCCCC4)CC3)c3ccccc32)cc1,outcome,[2],inactive
same,AC50,[3],42.3 µM (active)
CCCCCCCCCC(=O)O,outcome,[1],inactive
same,outcome,[3],inactive
CN(C)c1ccc(C(=C2C=CC(=[N+](C)C)C=C2)c2ccc(N(C)C)cc2)cc1,AC50,[1],5.4 µM (active)
same,AC50,[4],0.767 µM (active)
same,AC50,[3],0.167 µM (active)
NC(=O)c1nc(-c2cccc(-c3cc(F)ccc3OCC(F)(F)C(F)(F)F)c2)n[nH]1,AC50,[1],94 µM (active)
same,outcome,[2],inactive
same,AC50,[4],0.683 µM (active)
same,AC50,[3],18.4 µM (active)
CN(C[C@@H](CC[N+]12CCC(C3CCCCC3)(CC1)CC2)c1ccc(Cl)c(Cl)c1)C(=O)c1cc(C(F)(F)F)cc(C(F)(F)F)c1,AC50,[1],10.6 µM (active)
same,AC50,[4],16.4 µM (active)
same,AC50,[3],7.24 µM (active)
CCCCCCCCN(C)CCCCCCCC,outcome,[1],inactive
same,outcome,[2],inactive
same,outcome,[4],inactive
same,outcome,[3],inactive
NCc1cccc(C2CCN(C(=O)c3ccc(C#Cc4ccccc4F)o3)CC2)c1,AC50,[1],7.73 µM (active)
same,outcome,[2],inactive
same,AC50,[3],23.5 µM (active)
O=C(O)Cn1c(=O)n(Cc2ccc(Br)cc2F)c(=O)c2ccc(Cl)cc21,outcome,[1],inactive
same,outcome,[3],inactive
Cc1cc(F)ccc1-c1cc(N2CC[C@@H](O)[C@H]2CO)ncc1N(C)C(=O)C(C)(C)c1cc(C(F)(F)F)cc(C(F)(F)F)c1,AC50,[3],6.76 µM (active)
CN1C(=O)N(c2ccccc2Br)Cc2cnc(Nc3ccc4c(c3)OCC(CO)O4)nc21 (centres undefined),AC50,[4],1.81 µM (active)
